Assay results published in ChEMBL document CHEMBL3433997, “St. Jude Leishmania screening dataset” (2016).

How the values were obtained:
Format in all cases: functional
[1] = biological target: Solute carrier family 2, facilitated glucose transporter member 1 (Homo sapiens) (UniProt P11166); assay: ST_JUDE_LEISH: Cytotoxicity at 2uM final concentration against transgenic Leishmania Mexicana promastigotes LmGLUT1 that are glucose transport deficient and complemented with the human glucose transporter GLUT1. Activity is measured by DNA content using SYBR green in vitro
Chain of Solute carrier family 2, facilitated glucose transporter member 1 (Homo sapiens) (P11166 whole entry): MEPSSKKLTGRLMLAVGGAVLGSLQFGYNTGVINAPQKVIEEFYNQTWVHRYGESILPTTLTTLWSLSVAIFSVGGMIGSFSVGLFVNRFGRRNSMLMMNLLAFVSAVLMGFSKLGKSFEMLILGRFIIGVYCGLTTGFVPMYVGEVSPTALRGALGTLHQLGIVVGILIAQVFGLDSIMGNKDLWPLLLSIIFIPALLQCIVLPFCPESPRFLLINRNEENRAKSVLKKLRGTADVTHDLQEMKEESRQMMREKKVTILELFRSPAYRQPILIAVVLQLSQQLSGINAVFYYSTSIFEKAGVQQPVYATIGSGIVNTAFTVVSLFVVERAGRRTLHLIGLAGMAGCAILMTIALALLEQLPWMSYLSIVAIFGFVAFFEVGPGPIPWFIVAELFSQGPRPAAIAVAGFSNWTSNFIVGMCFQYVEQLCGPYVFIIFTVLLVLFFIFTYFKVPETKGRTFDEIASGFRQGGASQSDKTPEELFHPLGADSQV

[2] = biological target: Hexose transporter 1 (Plasmodium falciparum) (UniProt O97467); assay: ST_JUDE_LEISH: Cytotoxicity at 2uM final concentration against transgenic Leishmania Mexicana promastigotes LmPfHT that are glucose transport deficient and complemented with the Plasmodium falciparum hexose transporter. Activity is measured by DNA content using SYBR green in vitro
[3] = biological target: Glucose transporter (Leishmania mexicana) (UniProt O61059); assay: ST_JUDE_LEISH: Cytotoxicity at 2uM final concentration against transgenic Leishmania Mexicana promastigotes LmGT2 that are glucose transport deficient and complemented with the L. Mexicana glucose transporter 2. Activity is measured by DNA content using SYBR green in vitro

Structure (SMILES)	inhibition [1] [%]	inhibition [2] [%]	inhibition [3] [%]
Cc1cccc2nc(-c3cccc(-c4cccc(NC(=O)CN5CCN(C)CC5)c4)c3)[nH]c12	8.23	7.52	6.83
O=C(NCC(CCN1CCC(c2c[nH]c3ccccc23)CC1)c1ccccc1)Nc1ccc(Cl)c(Cl)c1 (centres undefined)	5.74	2.72	2.16
Cc1cccc(CN2CCCN(Cc3cccc(C(=O)Nc4ccc(C(C)(C)C)cc4)c3)CC2)c1	3.43	2.22	1.26
O=C(Nc1cccc(-c2cccc(-c3nc4ccccc4[nH]3)c2)c1)c1ccncc1	4.03	4.7	0.44
Cc1nc(-c2cccc(C(=O)Nc3cnc4ccccc4c3)c2)no1	5.51	3.53	3.52
FC(F)(F)c1cccc(CNC2CCN(CC3CCCCC3)CC2)c1	5.19	4.53	3.27
COc1cc(F)c2nccc([C@@H](O)CN3CCC(NCc4ccc5c(n4)NC(=O)CS5)C(F)C3)c2c1 (some centres undefined)	3.18	3.06	3.18
O=C(Cn1c(CCc2cccc(F)c2F)cc(=O)c2cccnc21)N(CCN1CCCC1)Cc1ccc(-c2ccc(C(F)(F)F)cc2)cc1	2.13	2.76	1.23
O=C(c1cc(C(=O)NC2CCCCC2)c(=O)n(C2CCCCC2)c1)c1cc(F)ccc1O	2.83	1.22	1.41
COc1ccc(OC)c(Cc2cnc3nc(N)[nH]c(=O)c3c2C)c1	3.38	4.59	5.15
Cc1c(N)ccc2[nH]c(-c3ccc(N)cc3)nc12	3.21	4.3	2.89
NOCCCOc1ccc(Cl)cc1	4.86	3.73	3.9
CC(C)(C)C1CC(=O)CC2C(=O)N(c3ccc(Br)cc3)C(=O)C21 (centres undefined)	2.94	0.44	-1.64
CCCCOc1ccc(C(=O)C(CCC(CNC(C)(C)C)C(=O)c2ccc(OCCCC)cc2)CNC(C)(C)C)cc1 (centres undefined)	43.9	12.2	31.8
CC(C)Cc1csc(NC(=O)C=Cc2ccco2)c1C(=O)O	-0.28	0.8	-0.08
COc1ccc(Nc2ncc3c(-c4cccc(NC(=O)c5ccc(N)cc5)c4)c[nH]c3n2)cc1OC	9.74	8.84	7.97
COc1ccc2ncc(Cl)c(CCN3C[C@H](CNCc4ccc5c(n4)NC(=O)CS5)[C@H](O)C3)c2n1	5.41	2.07	2.02
CN1CCN(CC(=O)Nc2ccc(-c3ccc(-c4nc5ccccc5[nH]4)s3)cc2)CC1	1.26	3.57	2.3
COc1ccc(Nc2nc(NCc3ccco3)c3ccccc3n2)cc1	25.5	20	12.1
CN1CCN(c2ccnc3ccc(NC(=O)Cc4ccc(Br)c5ccccc45)cc23)CC1	0.81	0.37	2.02
COc1cc2c(cc1S(=O)(=O)c1ccc(COc3ccc(C(F)(F)F)cc3)cc1)CNCC2	-1.59	-0.71	-1.92
Cc1ncccc1-c1cccc2c(NC(=O)Nc3ccc4nccc(N5CCN(C)CC5)c4c3)cccc12	4.96	3.58	1.71
COc1cccc(Cn2ccc3c4c(N)nc(N)nc4ccc32)c1	94.3	96	85.1
Cc1cc2nc(-c3ccc(C(=O)NCc4cccc(C(F)(F)F)c4)cc3)[nH]c2cc1C	-0.3	-2.94	-2.9

Structure (SMILES)	inhibition [1] [%]	inhibition [2] [%]	inhibition [3] [%]
Nc1cccc(C=CC(=O)N=c2cc[nH]c3ccccc23)c1	-0.24	0.74	-2.1
COc1cc(C=NNc2ccnc3cc(Cl)ccc23)ccc1O	2.02	2.62	3.46
COc1ccc2nccc([C@@H](O)CN3CCC(NCc4cc5sccc5nc4C(F)(F)F)CC3)c2c1	3.75	1.89	-4.21
CC(C)(C)C(C)(C)Cc1ccc(O)c(CN2CCN(c3ccccc3)CC2)c1	0.82	-0.41	-0.38
CN1CCN(c2cc(-c3cccnc3)nc(-c3ccncc3)n2)CC1	5.56	5.65	3.57
Cc1cccc2nc(-c3cccc(-c4cccc(CNCCCN5CCCC5=O)c4)c3)[nH]c12	-0.74	-0.59	-1.17
O=C(Nc1ccc(-c2ccc(-c3nc4ccccc4[nH]3)s2)cc1)Nc1ccc(Cl)c(Cl)c1	9.56	8.71	11.2
COc1cc(COc2c(C)nc(N)nc2N)cc(OC)c1OC	5.98	4.54	4.97
CC(C)(C)C/C=C\c1ccc(C(=O)NCC2CC2)cc1	6.73	9.04	3.76
Cc1[nH]c2ccccc2c(=O)c1Br	5.04	5.06	-5.87
Cc1nc2ccc(-c3nc4cc(N)ccc4[nH]3)cc2[nH]1	-2.46	10	1.44
C=CCn1ccc2c3c(N)nc(N)nc3ccc21	66	79.6	44.1
CCCCCCCCn1c2c(c(=N)c3c1CCC3)CCC2	87.3	91.5	89.9
CCN1CCC(N(Cc2ccc(-c3ccc(C(F)(F)F)cc3)cc2)C(=O)Cn2c(CCc3cccc(F)c3F)cc(=O)c3c2CCC3)CC1	1.27	0.83	0.64
CN(C)S(=O)(=O)c1cc(-c2ccc3nccc(-c4cccc(S(N)(=O)=O)c4)c3c2)cnc1N	8.3	7.26	7.13
Cc1cccc2nc(-c3ccc(-c4ccc(NC(=O)NCc5cccc(F)c5)cc4)s3)[nH]c12	7.99	9.74	5.43
Oc1ccccc1-c1nc2cccnc2n1CCc1cccc(C(F)(F)F)c1	4.81	3.7	5.31
COc1cc(C(=O)Nc2cccc(-c3cn4cccc(C)c4n3)c2)cc(OC)c1OC	15.8	10.9	10.5
COc1ccc2ncc(C#N)c(CCN3CCC(NCc4ccc5c(c4)OCCO5)CC3)c2c1	48.5	64.6	83.2
COc1cc(N(C)Cc2cnc3nc(N)nc(N)c3n2)cc(OC)c1OC	4.09	3.84	3.15
C=C(F)c1sc(CNCCCNc2nc3ccccc3[nH]2)c(C)c1Br	57.5	73.8	68.7
Cc1ccc2[nH]c(-c3ccccc3)cc(=NN=Cc3cccnc3)c2c1	1.16	0.03	-2.99
CC(=O)Nc1cccc(C(=O)Nc2cccc(-c3csc(-c4nc5ccccc5[nH]4)c3)c2)c1	4.93	2.83	3.14
CCn1c(-c2nonc2N)nc2c(-c3cccc(NC(=O)Nc4cccc(C(F)(F)F)c4)c3)ncc(OCCCN)c21	2.47	1.37	0.62
